Consider eleven molecules from PubChem BioAssay (NCATS).

SMILES strings stand for the structures. Records with an inconclusive call do not appear. Entries that show only a call come without a potency. Activity calls are given as the source filed them. Calls follow the shape of the dose curve; as a rule, active = well fitted cell-killing curve with a large enough effect; inconclusive = small, poorly fitted or top-dose-only effect, or effect the other way; inactive = no such curve, though single readings can be large or run the other way.
Potency is read from the fitted curve at half-maximal effect.

This test is described as follows: Quantitative High-Throughput drug screen in 47 multiple myeloma cell lines against the NCATS MIPE library collection: AMO1_DSMZ cell viability assay (AID 1918927; also: nearly all actives have a fitted effect of over 30% in size). Conditions: AMO1 myeloma cells viability, CellTiter-Glo ATP luminescence, 48 h; series mostly up to 45.8 µM. In a few lines:
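Inhibition of cell viability is measured here. Each line was plated at 500 cells per well, treated with MIPE 4.0 drugs, kept 48 hours at 37C, then assayed for ATP content by CellTiter-Glo luminescence.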
On the technique in general: Cellular ATP, detected with luciferase, serves as a proxy for viable cell number.
On to `O=C(O)C(=O)Nc1cccc(C2=NN=N[N]2)c1`, for which the Potency entry was “inactive”.

`CN1[C@H]2CC(OC(=O)[C@@H](CO)c3ccccc3)C[C@H]1[C@H]1O[C@H]12` (stereo partly specified): the Potency result is “inactive”.

Consider `Cc1ccc(O)c(C(CCN(C(C)C)C(C)C)c2ccccc2)c1` (stereo unspecified), for which the Potency entry is “inactive”.

On to `CC[C@H]1OC(=O)[C@H](C)[C@@H](O[C@H]2C[C@@](C)(OC)[C@@H](O)[C@H](C)O2)[C@H](C)[C@@H](O[C@@H]2O[C@@H](C)C[C@H](N(C)C)[C@@H]2O)[C@](C)(O)C[C@@H](C)C(=O)[C@H](C)[C@@H](O)[C@]1(C)O`, for which the Potency entry is “inactive”.

Take `C=CC[C@@H]1C=C(C)C[C@H](C)C[C@H](OC)[C@H]2O[C@@](O)(C(=O)C(=O)N3CCCC[C@H]3C(=O)O[C@H](C(C)=C[C@@H]3CC[C@H](O)[C@H](OC)C3)[C@@H](C)[C@@H](O)CC1=O)[C@@H](C)C[C@@H]2OC`: the Potency is 2.64 µM (active).

With `CON=C(C(=O)N[C@@H]1C(=O)N2C(C(=O)O)=C(CSC(=O)c3ccco3)CS[C@H]12)c1csc(N)n1`, the Potency entry was “inactive”.

For the molecule `CCc1cnn2c(NCc3ccc[n+]([O-])c3)cc(N3CCCC[C@@H]3CCO)nc12`, the Potency is 0.0235 µM (active).

Consider `O=C(C=CC=Cc1ccc2c(c1)OCO2)N1CCCCC1`, for which the Potency result was “inactive”.

As to `CON=C(C(=O)N[C@@H]1C(=O)N2C(C(=O)O)=C(Cn3ccc(=N)n3CCO)CS[C@H]12)c1csc(N)n1`, the Potency result was “inactive”.

Regarding `C[C@]12CC[C@@H]3c4ccc(O)cc4CC[C@H]3[C@H]1CC[C@H]2O`, the Potency is 14.8 µM (active).

Consider `C[C@@H](Oc1ccc2[nH]nc(C=Cc3cnn(CCO)c3)c2c1)c1c(Cl)cncc1Cl`, for which the Potency entry was “inactive”.
